# hcDAF12 agonist: H. contortus DAF-12 nuclear receptor activators, primary screen, cell-based, luminescence, HEK293, lit1-tk-luc reporter; activation, % at 6.8 µM; HEK293 hcDAF-12 lit1-tk-luc reporter; 0% DMSO, 100% Δ7-dafachronic acid; actives 1.4% (n = 370,000); AID 652067, 2013;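 active = activation above the mean of all tested compounds plus 3 SD, cut at about 5.5% in these data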;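 note: 100% = response to 3 µM Δ7-dafachronic acid high control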
# DAX1 inh-1: DAX1 (NR0B1) inhibitors, primary screen, cell-based, HEK293, Gal4-DAX1, luciferase luminescence; Nuclear receptor subfamily 0 group B member 1 (Homo sapiens), P51843; HEK293 Gal4-DAX1 luciferase reporter; inhibition, % at 6.75 µM; actives 0.99% (n = 340,000);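 active = inhibition above the mean over all tested compounds plus 3 SD, cut at about 4.2% in these data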;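 note: 0% = DAX1-transfected cells with DMSO and 100% = empty-vector control cells with DMSO; inhibition shows as a rise in luminescence from relieved DAX1 repression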
# Target sequence (P51843 207-470 limits assumed): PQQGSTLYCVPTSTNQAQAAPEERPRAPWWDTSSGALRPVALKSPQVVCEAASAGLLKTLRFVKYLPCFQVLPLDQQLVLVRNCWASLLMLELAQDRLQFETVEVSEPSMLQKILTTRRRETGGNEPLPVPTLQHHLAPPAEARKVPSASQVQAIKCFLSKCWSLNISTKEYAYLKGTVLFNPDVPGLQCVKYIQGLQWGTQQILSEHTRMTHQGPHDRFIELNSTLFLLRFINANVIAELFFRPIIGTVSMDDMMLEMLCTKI
# ssDAF-12 act: S. stercoralis DAF-12 nuclear receptor activators, primary screen, cell-based, luminescence, HEK293, GRIP1 co-expression, lit1-tk-luc; actives 1% (n = 370,000); AID 652126, 2013; Nuclear hormone receptor DAF-12 (Strongyloides stercoralis); activation, % at 6.8 µM; HEK293 ssDAF-12/GRIP1 lit1-tk-luc reporter; % of 3 µM dafachronic acid response;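 active = activation above the mean over all tested compounds plus 3 SD, cut at about 0.9% in these data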;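 note: 0% = DMSO-only wells and 100% = 3 µM delta7-dafachronic acid wells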
# hgDAF-12 ag: H. glycines DAF-12 receptor agonists, primary screen, cell-based, luminescence, HEK293, GAL4 fusion, UAS-luciferase; HEK293 GAL4-hgDAF12 UAS-luciferase reporter, agonist luminescence; normalized to butyrate control; actives 1.8% (n = 370,000); AID 687014, 2013; activation, % at 6.8 µM;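 active = activation above a cutoff set at the mean of all screened compounds plus 3 SD, cut at about 10% in these data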;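 note: 0% = DMSO wells and 100% = sodium butyrate wells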
# DAX1 inh-2: DAX1 (NR0B1) inhibitors on StAR promoter, primary screen, cell-based, luminescence, SF-1 (NR5A1), full-length DAX-1 | actives 1.1% (n = 370,000) | HEK293T StAR-luciferase reporter, SF-1/DAX-1 repression relief | inhibition, % at 6.8 µM;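 active = inhibition above the mean over all tested compounds plus 3 SD, cut at about 3.6% in these data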;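 note: 0% = DAX-1 cells with DMSO and 100% = cells lacking DAX-1 with DMSO; higher inhibition means more luminescence from relief of DAX-1 repression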
# PolyA inhibitor: polyadenylation inhibitors in yeast reporter cells, primary screen, luminescence, S. cerevisiae | S. cerevisiae SKY197-pL101 polyadenylation reporter, beta-gal luminescence; efflux-impaired pdr1/pdr3 knockout yeast; score 100 = 6 SD above DMSO | AID 1875, 2009 | activity score, % at 12 µM | actives 0.02% (n = 300,000);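 active = lowest replicate activity score at least 50, where 100 means six control SD above control mean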;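 note: yeast exposed to compound for 9 h at 30 °C; higher score means more reporter readthrough which indicates perturbed polyadenylation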
# Starred values were filed as active, the others as inactive; ? = inconclusive; . = no result given. Compounds with a hit are over-represented: about 4.1% of the library has one in this group of screens.
SMILES,hcDAF12 agonist,DAX1 inh-1,ssDAF-12 act,hgDAF-12 ag,DAX1 inh-2,PolyA inhibitor
CN(C)c1ccc(/C=C/C(=O)c2ccccc2O)cc1,1,5.8*,0,11*,2,-34
Cc1cccc(C(=O)NC(=S)N2CCN(C(=S)NC(=O)c3cccc(C)c3)CC2)c1,1,1,0,-3,1,0
Cc1cccn2c(=O)c3cc(C(=O)N4CCCCC4)sc3nc12,5,2,1.5*,6,1,-20
COc1ccc(-n2ccnc2CN2CCN(C3CCCC3)C(CCO)C2)cc1 (stereo not drawn),-1,4.7*,-2,3,0,1
CCCCNC(=O)N1CCC(c2nc3ccc(Cl)cc3[nH]2)CC1,-1,.,-1,0,-1,.
CCOc1ccc2cc(C#N)c(SCC(=O)N3CCOCC3)nc2c1,3,3,0,11*,3,3
O=C(NNC1CCN(Cc2ccccc2)CC1)c1ccccc1,-1,0,0,11*,3,.
CCOc1ccc(C(=O)Nc2ccc(C(F)(F)F)n(C)c2=O)cc1,-1,2,-2,-2,0,-6
COc1cc(NC(=O)c2ccc(S(=O)(=O)N(C)C)cc2)cc(OC)c1OC,-2,1,-2,-1,0,-11
CCOC(=O)/C(C#N)=C/c1cn(CCC(=O)O)nc1-c1ccc(OC)cc1,-1,6.6*,-1,0,0,1
CC(OC(=O)/C(C#N)=C/c1ccco1)C(=O)N(C)c1ccccc1 (stereo not drawn),1,0,2.5*,2,-1,.
COc1ccc(CN2C(=O)c3ccccc3C2=O)cc1C(=O)N(C)CC(=O)Nc1ccc(F)cc1,-1,0,-1,-1,-2,.
CCCC(=O)N(CCN1CCOCC1)c1nc2c(OCC)cccc2s1,.,0,.,.,.,4
C[C@H]1COc2cccc(F)c2S(=O)(=O)N1C,-1,.,-2,0,1,.
Cc1ccc(S(=O)(=O)NC(=NCC(=O)O)c2ccccc2)cc1,-1,1,1.1*,-4,0,32
COc1ccc(-c2cc(C(=O)Nc3cc(Cl)ccc3O)no2)cc1,1,3,0,2,0,?
CCCCOC(=O)Nc1ccc(C(N)=O)cc1,0,4.3*,0,9,1,1
CC(=O)N1CCc2cc(NC(=O)c3ccc(C)cc3)ccc21,2,-1,-1,11*,2,.
Cc1ccc(NC(=O)c2c(O)c3ccccc3n(C)c2=O)nc1,6.0*,1,0,5,0,10
CCOC(=O)N1CCN(C(=O)CSC2=NS(=O)(=O)c3cc(F)ccc3N2)CC1,2,4.8*,-1,1,0,12
COc1ccc(C(=O)N/C(=C\c2ccco2)C(=O)OCc2ccco2)cc1,-1,5.5*,0,1,0,20
Cc1cccc(OCCCSc2nc3ccccc3[nH]2)c1,-3,-1,-1,1,-1,2
Cn1c(-c2ccsc2)c(-c2cccs2)c2cc(-c3ccc4cc[nH]c4c3)ccc21,0,2,-1,1,0,.
Cc1ccc(S(=O)(=O)N2CCOC2C(Cl)(Cl)Cl)cc1 (stereo not drawn),-2,0,1.2*,-4,0,?
CC1C(=O)N2CCCc3cc(NC(=O)C(=O)NCc4ccccn4)cc1c32 (stereo not drawn),0,2,-1,0,-1,13
SMILES,hcDAF12 agonist,DAX1 inh-1,ssDAF-12 act,hgDAF-12 ag,DAX1 inh-2,PolyA inhibitor
Cc1csc(NC(=O)c2cccn2C)n1,5,2,0,12*,3,4
Cc1cc(/C=N/NC(=O)c2cccs2)c(C)n1-c1ccccc1,-2,-1,-2,-9,-1,-3
Cc1ccc(NC(=O)Cc2nnc(SCC(=O)NC3CCCC3)n2C)cc1,6.3*,0,-1,-1,0,-8
O=C(O)c1cc(S(=O)(=O)Nc2ccc3cn[nH]c3c2)ccc1O,5,1,1.0*,4,0,.
COc1ccccc1CNC(=O)N(CCc1c(C)[nH]c2ccccc12)Cc1cccs1,2,.,-1,1,-2,.
Cc1ccc(Nc2nc(CSc3nnc(-c4ccc(F)cc4)n3C)cs2)cc1,4,0,-1,11*,2,2
C[C@@H]1CN([C@@H](C)CO)C(=O)c2cc(NC(=O)c3ccncc3)ccc2O[C@@H](C)CCCCO[C@@H]1CN(C)C(=O)Cc1ccccc1,1,0,0,1,0,.
O=C1NC(=S)S/C1=C\c1cc(Cl)ccc1Cl,2,2,-1,3,3.7*,.
Cc1ccc(C(=O)Nc2ccc3cn[nH]c3c2)cc1S(=O)(=O)N1CCCCC1,6.1*,0,0,6,0,-10
COc1ccc(S(=O)(=O)NCc2ccco2)cc1C(=O)N1CCCCC1,-2,5.0*,-1,2,0,-17
Cc1cc(C)c(CN2CCN(C(=O)Cn3cnc(C(=O)Nc4ccc(C)c(C)c4)n3)CC2)c(C)c1,-2,-1,-2,1,0,.
COc1cc(/C=N/NC(=O)c2ccoc2C)ccc1O,2,3,0,10*,1,4
CCN(CC(=O)Nc1ccc(OC)cc1)C(=O)Cc1ccsc1,-1,0,-1,0,-1,.
CC(C)[C@H](NC(=O)N1c2ccccc2NC(=O)[C@@H]1C(C)C)C(=O)N[C@@H](Cc1ccccc1)C(=O)O,-1,1,0,2,0,?
Cc1nc(NC(=O)c2cccc(Cl)c2)sc1C(=O)N1CCCCC1,0,0,-1,11*,2,20
CC1(NC(=O)NCCCCCCNC(=O)NC2(C)CCS(=O)(=O)C2)CCS(=O)(=O)C1 (stereo not drawn),-2,2,-1,-2,0,-3
O=C1CCC(C(=O)N2CCN(c3cnccn3)CC2)CN1CCc1cccc(F)c1 (stereo not drawn),-1,0,-1,0,1,1
COc1cc(C(=O)NCc2ccc(OCCN(C)C)cc2)cc(OC)c1OC,-1,0,0,1,0,.
Cc1cc(NS(=O)(=O)c2ccc(NC(=O)/C=C/c3ccc(Br)cc3)cc2)no1,-1,0,-1,0,4.5*,3

# Screens as filed in PubChem.
